These results are taken from PubChem BioAssay (NCATS).

Records with an inconclusive call do not appear. Values without a mark were called inactive. Activity calls are given as the source filed them. Calls come from the whole dose curve; as a rule, active = well fitted inhibition curve with a large enough effect; inconclusive = small, poorly fitted or top-dose-only effect; inactive = flat fitted curve, though single readings scatter.

What all share (test): Cytotoxic Profiling of Annotated Libraries Using Quantitative High-Throughput Screening (AID 1296008); note: nearly all actives have a fitted effect of over 60% in size
Settings in all cases: Five cell lines viability, CellTiter-Glo ATP luminescence, 48-72 h; max response: stronger effect = lower value
In general terms: Cellular ATP, detected with luciferase, serves as a proxy for viable cell number.

Assay [1] relates to CRL-7250. Put shortly:
(§1)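 Cells exposed to compounds for 48 or 72 hr at 37 degrees Celsius. Viability read as ATP-coupled luminescence with CellTiter-Glo after 10 min at room temperature.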

The test system of assay [2] is HEK293. Put shortly: as §1
For assay [3], the system named is KB-3-1. Put shortly:
as §1

The test system of assay [4] is NIH3T3. The gist of the method:
as §1
% is set by controls: 0 for no effect and ±100 for the full control effect; potency is the fitted concentration of half-maximal effect.

Regarding `COc1ccc(C2COc3cc(O)ccc3C2)c(O)c1` (centres undefined), the max response was -2.17% in assay [1], -0.71% in assay [2], -10.5% in assay [3] and 4.68% in assay [4].

As to `CC1(O)CC(O)C2(O)C=COC(O[C@@H]3O[C@H](CO)[C@@H](O)[C@H](O)[C@H]3O)C12` (some centres undefined), the max response in assay [1] is -2.75%; in assay [2], 4.59%; in assay [3] it was 0.806%; in assay [4], -15.6%.

Consider `Cc1ccc([N+](=O)[O-])cc1S(=O)(=O)N(C)/N=C/c1cnc2ccc(Br)cn12`, for which the Potency in assay [1] was 82 nM (active); in assay [2] it was 103 nM (active); in assay [3] it was 146 nM (active); in assay [4], 461 nM (active).

As for `c1cc(OCCCN2CCCCC2)ccc1CN1CCCCC1`, the figures for the max response in assay [1], in assay [2] and in assay [3] were -3.26%, -18.4% and -5.63%, respectively. In addition, the compound was called inactive in assay [4].

On to `C[C@@H]1C(=O)O[C@H]2[C@@H](O)C34[C@H]5C[C@@H](C(C)(C)C)C36[C@@H](OC(=O)[C@@H]6O)O[C@@]4(C(=O)O5)[C@@]12O` (some centres undefined), for which the max response in assay [1] is -0.587%; in assay [2], -1.43%; in assay [3], -6.44%; in assay [4], -0.498%.

Regarding `O=C1CSc2ccccc2N1Cc1cccc(C(F)(F)F)c1`, the max response in assay [1] was -9.14%; in assay [2], -20.3%; in assay [3], -14%; in assay [4] it was 4.03%.

As for `CCCC1(c2ccccc2)NC(=O)N(CC(=O)N(C)Cc2c(F)cccc2Cl)C1=O` (centres undefined), the max response in assay [1] was -1.75%; in assay [2] it was -6.56%; in assay [3], -1.57%; in assay [4] it was -2.22%.

For `COc1ccc(C2(O)c3ccccc3NC(=O)C2O)cc1` (centres undefined), the results for the max response in assay [1] and in assay [2] were 0.154% and -5.12%, respectively. The compound was classed as inactive in assay [3] and in assay [4].

In the case of `O=C(O)/C=C/c1ccc(O)c(O[C@@H]2O[C@H](CO)[C@@H](O)[C@H](O)[C@H]2O)c1`, the compound was called inactive in assay [1] and in assay [3]. For the same compound, the results for the max response in assay [2] and in assay [4] were -13.2% and 4.37%, respectively.

Regarding `CC1(C)CC[C@]2(C(=O)O)CC[C@]3(C)C(=CCC4[C@@]5(C)CC[C@H](O[C@@H]6O[C@H](CO)[C@@H](O)[C@H](O)[C@H]6O[C@@H]6O[C@H](CO)[C@@H](O)[C@H](O)[C@H]6O)[C@@](C)(CO)C5CC[C@]43C)[C@@H]2C1` (some centres undefined), the max response in assay [1] is -6.6%; in assay [2], -6.18%; in assay [3], 8.35%. The call in assay [4] was inactive.

Turning to `CC1(C)CC[C@]2(C(=O)O[C@@H]3O[C@H](CO)[C@@H](O)[C@H](O)[C@H]3O)CC[C@]3(C)C(=CCC4[C@@]5(C)CC[C@H](O[C@@H]6O[C@H](C(=O)O)[C@@H](O)[C@H](O[C@@H]7O[C@H](CO)[C@H](O)[C@H](O)[C@H]7O)[C@H]6O)C(C)(C)C5CC[C@]43C)C2C1` (some centres undefined), the figures for the max response in assay [1], in assay [2] and in assay [3] were -0.842%, 1.5% and 3.29%, respectively. In addition, in assay [4], the compound was called inactive.

Take `C[C@H](C(=O)NC1CCCC1)N(C(=O)Cn1nnc(-c2ccc3c(c2)OCO3)n1)C1CCCCC1`: the compound was called inactive in assay [1] and in assay [4]. Moreover, the max response in assay [2] is 2.96%; in assay [3], 5.01%.

Consider `CC[C@H](CO)Nc1nc(NCc2ccc(-c3ccccn3)cc2)c2ncn(C(C)C)c2n1`, for which the Potency in assay [1] was 92 nM (active); in assay [2], 206 nM (active); in assay [3], 116 nM (active); in assay [4] it was 517 nM (active).

As to `NC(=O)Nc1cc(-c2cccc(F)c2)sc1C(=O)NC1CCCNC1` (centres undefined), the max response in assay [1] is -112%; in assay [2], -108%. In addition, the Potency was 580 nM (active) in assay [3] and 517 nM (active) in assay [4].

Consider `COc1cc(C2c3cc4c(c(O)c3CC(CO)C2C(=O)O)OCO4)cc(OC)c1O` (centres undefined), for which the Potency in assay [1] was 3170 nM (active); in assay [2] it was 2240 nM (active); in assay [3] it was 2000 nM (active); in assay [4], 2820 nM (active).

With `CCOC(=O)CCN(C(=O)c1ccc2c(c1)nc(CNc1ccc(C(=N)N)cc1)n2C)c1ccccn1`, the max response was 2.71% in assay [1], -11% in assay [2], -6.67% in assay [3] and -4.58% in assay [4].

With `C/C=C(\C)C(=O)OCC1OC(OC2OC(COC(=O)/C(C)=C/C)C(OC3OC(CO)C(OC(=O)/C(C)=C/C)C(OC(=O)/C(C)=C/C)C3O)C(O)C2O)C(O)C(O)C1OC1OC(CO)C(OC(=O)/C(C)=C/C)C(OC(=O)/C(C)=C/C)C1O` (centres undefined), the max response in assay [1] was -8.02%; in assay [2], -7.34%; in assay [3], -4.08%; in assay [4], -26.7%.

Regarding `CC(=O)OC1C(=O)C2(C)C(O)CC3OCC3(OC(C)=O)C2C(OC(=O)c2ccccc2)C2(O)CC(OC(=O)C(O)C(NC(=O)c3ccccc3)c3ccccc3)C(C)=C1C2(C)C` (centres undefined), the Potency in assay [1] was 58 nM (active); in assay [2], 7.3 nM (active); in assay [3] it was 8.2 nM (active); in assay [4], 92 nM (active).

Consider `COC(=O)N(C)c1c(N)nc(-c2nn(Cc3ccccc3F)c3ncccc23)nc1N`, for which the result in assay [1] was inactive. For the same compound, the max response in assay [2] is -0.877%; in assay [3] it was 0.515%; in assay [4], 0.88%.

As for `CN(C)CC1CCOC1(c1ccccc1)c1ccccc1` (centres undefined), the results for the max response in assay [1], in assay [2] and in assay [3] were -5.19%, -21.7% and 5.01%, respectively. For the same compound, the compound was classed as inactive in assay [4].

In the case of `Cn1c(=O)cc(N2CCCC(N)C2)n(Cc2cc(F)ccc2C#N)c1=O` (centres undefined), the max response was 3.15% in assay [1], -7.1% in assay [2], -0.0728% in assay [3] and -2.76% in assay [4].
